Drawing on PubChem BioAssay (EPA / NIEHS), this text covers AC50 and outcome for 13 compounds.

Each structure is given as a SMILES string. Active and inactive are the calls of the source. Rule for the calls: active = hit-call score of the fitted dose curve at least 0.9, where 1 is the maximum; inactive = score below 0.9.

Read-out in one experiment: Interleukin-8 (IL8), CXCL8 (gene 3576)
Kind of experiment: BSK_MyoF_IL8: BioMAP Diversity Plus: MyoF Assay for Interleukin-8 (IL8) Biomarker Activity (AID 2284261). The settings on record: primary human lung fibroblasts. In a few lines:
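IL-8 quantified by ELISA after 24 h compound exposure of primary human lung fibroblasts. SRB staining of parallel cultures flagged cytotoxicity; DMSO served as baseline.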
Broadly, the AC50 is the concentration at which the activity in the assay is half-maximal. With `CC1CCC(C(C)CS)CC1S` (centres undefined), the AC50 is 11.1 µM (active).

In the case of `O=C(O)C[C@H](O)C[C@H](O)/C=C/c1c(C2CC2)nc2ccccc2c1-c1ccc(F)cc1`, the AC50 was 1.1 µM (active).

As to `O=C(O)c1cn(-c2ccc(F)cc2)c2cc(N3CCNCC3)c(F)cc2c1=O`, the result was inactive.

For `CC(C)Oc1ccccc1O`, the result was inactive.

`CC1COc2ccccc2N1C(=O)C(Cl)Cl` (centres undefined): the AC50 is 16.1 µM (active).

Consider `Nc1cc([N+](=O)[O-])ccc1Cl`, for which the outcome was inactive.

Take `CCCCCCCCCC=O`: the result was inactive.

For the compound `O=C(O)c1cn(C2CC2)c2cc(N3CCNCC3)c(F)cc2c1=O`, the result was inactive.

Regarding `CCCCC(CC)COC(=O)/C=C\C(=O)OCC(CC)CCCC` (centres undefined), the result was inactive.

As to `CCCCCCCCC=O`, the result was inactive.

Regarding `CN(CCOc1ccc(CC2SC(=O)NC2=O)cc1)c1ccccn1` (centres undefined), the outcome was inactive.

With `CC(C)c1ccc(C(C)C)cc1`, the result was inactive.

For the compound `CC(=O)/C=C/C1=C(C)CCCC1(C)C`, the outcome was inactive.

Read-out in the next experiment: Decorin, DCN (gene 1634)
The experiment is described as follows: BSK_MyoF_Decorin: BioMAP Diversity Plus: MyoF Assay for Decorin Biomarker Activity (AID 2284265). The settings on record: primary human lung fibroblasts. In short, it runs like this: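 Decorin protein was quantified by ELISA 24 h after chemical addition to primary human lung fibroblasts and analysed as increase over DMSO. Cytotoxicity was tracked in parallel cultures by SRB total-protein staining read at 560 nm.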
On to `CC1CCC(C(C)CS)CC1S` (centres undefined), for which the AC50 was 10.1 µM (active).

For `O=C(O)C[C@H](O)C[C@H](O)/C=C/c1c(C2CC2)nc2ccccc2c1-c1ccc(F)cc1`, the outcome was inactive.

Turning to `O=C(O)c1cn(-c2ccc(F)cc2)c2cc(N3CCNCC3)c(F)cc2c1=O`, the outcome was inactive.

On to `CC(C)Oc1ccccc1O`, for which the outcome was inactive.

Turning to `CC1COc2ccccc2N1C(=O)C(Cl)Cl` (centres undefined), the result was inactive.

As to `Nc1cc([N+](=O)[O-])ccc1Cl`, the outcome was inactive.

Take `CCCCCCCCCC=O`: the result was inactive.

As to `O=C(O)c1cn(C2CC2)c2cc(N3CCNCC3)c(F)cc2c1=O`, the result was inactive.

In the case of `CCCCC(CC)COC(=O)/C=C\C(=O)OCC(CC)CCCC` (centres undefined), the outcome was inactive.

Turning to `CCCCCCCCC=O`, the result was inactive.

With `CN(CCOc1ccc(CC2SC(=O)NC2=O)cc1)c1ccccn1` (centres undefined), the outcome was inactive.

As to `CC(C)c1ccc(C(C)C)cc1`, the outcome was inactive.

Consider `CC(=O)/C=C/C1=C(C)CCCC1(C)C`, for which the outcome was inactive.

Read-out in the next experiment: not listed separately
The experiment is described as follows: BSK_MyoF_SRB: Viability Assessment in the BioMAP Diversity Plus: MyoF Assay (AID 2284267).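 Note: total protein by SRB absorbance in parallel cultures as cytotoxicity measure; cells assessed 24 h after compound addition.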 The conditions noted are these: primary human lung fibroblasts. In short, it runs like this:
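Cytotoxicity in primary human lung fibroblasts is gauged by SRB total-protein staining 24 h after dosing, with DMSO as the negative control.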
With `CC1CCC(C(C)CS)CC1S` (centres undefined), the AC50 was 9.53 µM (active).

In the case of `O=C(O)C[C@H](O)C[C@H](O)/C=C/c1c(C2CC2)nc2ccccc2c1-c1ccc(F)cc1`, the AC50 is 3.1 µM (active).

In the case of `O=C(O)c1cn(-c2ccc(F)cc2)c2cc(N3CCNCC3)c(F)cc2c1=O`, the outcome was inactive.

With `CC(C)Oc1ccccc1O`, the result was inactive.

In the case of `CC1COc2ccccc2N1C(=O)C(Cl)Cl` (centres undefined), the AC50 was 20 µM (active).

With `Nc1cc([N+](=O)[O-])ccc1Cl`, the outcome was inactive.

With `CCCCCCCCCC=O`, the outcome was inactive.

For the compound `O=C(O)c1cn(C2CC2)c2cc(N3CCNCC3)c(F)cc2c1=O`, the outcome was inactive.

In the case of `CCCCC(CC)COC(=O)/C=C\C(=O)OCC(CC)CCCC` (centres undefined), the result was inactive.

For `CCCCCCCCC=O`, the outcome was inactive.

`CN(CCOc1ccc(CC2SC(=O)NC2=O)cc1)c1ccccn1` (centres undefined): the outcome was inactive.

`CC(C)c1ccc(C(C)C)cc1`: the result was inactive.

As to `CC(=O)/C=C/C1=C(C)CCCC1(C)C`, the result was inactive.
